The entries come from a sample that favours hits as a whole.
Ba CapD inh: Bacillus anthracis CapD inhibitors, primary screen, biochemical, fluorescence intensity | z-score (concentration not given with the values) | CapD gamma-glutamyltranspeptidase (Bacillus anthracis Ames Ancestor) | purified CapD enzyme, fluorescence intensity read-out; active compounds read low | 0.23% of 140,000 active; in the data active = z-score mostly below about -2.9, no sharp cut-off; inactive = mostly above about -1.9
Of the large screens only hits and unclear results are named; the others gave an inactive call.

O=C1C(c2ccccc2)C(c2cccc([N+](=O)[O-])c2)NC(c2cccc([N+](=O)[O-])c2)C1c1ccccc1 (stereo not drawn)	none
CSC(=CC(=O)c1ccc(F)cc1)SC	none
N#Cc1ccc(C(=O)OC2CCCC2)cc1	none
Cc1cc(-c2onc(C)c2C(=O)NNC(=O)Cc2nc(-c3ccccc3)oc2C)no1	none
COc1cccc(NC(N)=S)c1	none
c1ccc(N2CCN(c3c4c(nc5nncn35)CCC4)CC2)cc1	none
CNc1oc(C)nc1S(=O)(=O)c1ccc(Cl)cc1	none
COc1ccc(CCN(C)C(=O)C2CC2C(=O)O)cc1OC (stereo not drawn)	none
Cc1cc(=O)n(CCc2ccccc2)c(O)c1C#N	none
CSC(SC)=C(C#N)c1nc2ccccc2s1	none
O=C(COCc1cc(-c2ccco2)on1)NCCc1ccccc1	none
CSC(=CC(=O)c1cccc2ccccc12)SC	none
CC(C)NC(=O)Cn1ncc2c1-c1ccccc1OC2	none
CCC1CCCCN1C(=O)CSCc1ccc(Cl)cc1 (stereo not drawn)	none
CCCN1CCC(N(C2CC2)S(=O)(=O)c2ccc(NC(=O)c3ccccc3)cc2)CC1	none
Cn1c(SCc2ccoc2C(=O)O)nnc1-c1ccccc1	none
Cc1cc(/N=C/C=C2\N(C)c3ccccc3C2(C)C)n(CCC#N)n1	Ba CapD inh -4.36
O=C(O)COc1ccc(N2C(=O)C3C4c5ccccc5C(c5ccccc54)C3C2=O)cc1 (stereo not drawn)	none
CN(C(=O)COn1ccc2ccc(S(C)(=O)=O)cc21)c1ccccc1	none
COc1cccc(NC(=S)NNc2ccccc2)c1	none
Cc1ccc(OCC(=O)O)c(C)c1	none
O=C1c2sc3nnc(-c4ccccc4)c(=O)n3c2C(=O)N1c1ccc(Br)cc1	none
CCCCn1c(O)c(C#N)c(C)c(N=Nc2ccc(OC)cc2)c1=O	none
COC(=O)C(C)Nc1ccc(C)cc1 (stereo not drawn)	none
CN1/C(=C/C(=O)CSC2CCCC2)C(C)(C)c2ccccc21	none
C/C(=C\C(=O)c1ccc(C)o1)Nc1ccc(Nc2ccccc2)cc1	none
O=C(Sc1ccccc1)c1cccnc1Oc1ccccc1	none
CCOC(=O)c1c[nH]c2ccccc2c1=O	none
COC(=O)C(C(=O)OC)C(Nc1ccccc1)c1ccccc1 (stereo not drawn)	Ba CapD inh -7.08
CC1(C)OC(=O)C(=Cc2ccc(-c3ccccc3)o2)C(=O)O1	none
CC(C)(C)C1(C)OC(=O)C(=Cc2ccccc2Cl)C(=O)O1 (stereo not drawn)	none
Cc1ccccc1NC(=O)Cn1ncc2ccccc21	none
Cc1c(C#N)c(O)n(CCO)c(=O)c1N=Nc1cccc(C(=O)O)c1	Ba CapD inh -8.28
O=C(N1CCc2ccc(S(=O)(=O)NCC(O)CO)cc2C1)C(F)(F)F (stereo not drawn)	none
O=C(CCn1c(=O)c2ccccc2n(CC(=O)Nc2ccccc2)c1=O)NCCc1ccccc1	Ba CapD inh -5.57
CCOC(=O)c1[nH]c(=O)[nH]c1COC(=O)CNC(=O)c1ccccc1	Ba CapD inh -6.11
CCOC(=O)c1c[nH]c2c(F)ccc(F)c2c1=O	none
C/C(=C\C(=O)c1ccc(C)o1)Nc1ccc(F)c(C)c1	none
COc1ccc(S(=O)(=O)Nc2cccc(-c3nnco3)c2)cc1OC	none
CC1CCN(c2cc(N(C)CCO)c([N+](=O)[O-])c3nonc23)CC1	none
CCc1ccc(N2C(=O)c3sc4nnc(C)c(=O)n4c3C2=O)cc1	Ba CapD inh -2.12
CC1CCCCN1C(=O)Cn1ncc2c1-c1ccccc1OC2 (stereo not drawn)	Ba CapD inh -3.95
S=c1c2c(nc3nc[nH]n13)CCC2	Ba CapD inh -5.7
O=C(NC1CCCCC1)c1c[nH]c2ccc(S(=O)(=O)Nc3ccc4c(c3)OCCO4)cc2c1=O	none
CSC(=CC(=O)c1ccccc1F)SC	Ba CapD inh -4.11
COc1cccc(NC(=S)/N=C(\N)Nc2nc(C)c3ccccc3n2)c1	Ba CapD inh -5.86
CCOC(=O)c1[nH]c(=O)[nH]c1CN(Cc1ccco1)Cc1[nH]c(=O)[nH]c1C(=O)OCC	none
Cc1nnc2sc3c(n2c1=O)C(=O)N(c1ccc(I)cc1)C3=O	none
CN(CCO)c1cc(N2CCCCCC2)c2nonc2c1[N+](=O)[O-]	none
CCS(=O)(=O)c1ccc(C(=O)Nc2nccs2)c(Cl)c1Cl	none
O=C(O)c1ccc(OC(=O)c2ccccc2)cc1	none
CCc1nc(C)ccc1OCC(N)=O	none
CCOC(=O)c1sc(NC(=O)C(C)Sc2nnc(CNC(=O)c3cccc(OC)c3)n2C)c(C(=O)OCC)c1C (stereo not drawn)	none
Cc1cc(/N=C/c2cc(C)n(Cc3ccccc3)c2C)n(CCC#N)n1	none
CCOc1ccc(C2C(N3C(=O)c4c(Cl)c(Cl)c(Cl)c(Cl)c4C3=O)C(=O)N2c2cc(Cl)cc(Cl)c2)cc1 (stereo not drawn)	none
Cn1cc(/C=N/NC(=O)CC#N)c2ccccc21	none
CC(C)(C)C1(C)OC(=O)C(=Cc2ccc(Br)o2)C(=O)O1 (stereo not drawn)	Ba CapD inh -5.07
Cc1snc(SCc2nc(COc3ccc(F)cc3)n[nH]2)c1C#N	none
CCc1nc(C)ccc1OCC(=O)O	Ba CapD inh -4.99
COC(=O)c1noc(C)c1C(=O)/C=C/N1CCCCC1	none
CCOC(=O)c1coc2c(F)c(F)c(F)cc2c1=O	Ba CapD inh -11.5
CCC1CCCCN1C(=O)CSc1ccc(Cl)cc1 (stereo not drawn)	none
COc1ccccc1[C@@H]1[C@@H](C(=O)c2ccccc2)N2c3ccc(Cl)cc3C=C[C@@H]2C1(C#N)C#N	none
CCOC(=O)C1=C(C)N=c2s/c(=C/c3ccc(N(C)C)cc3)c(=O)n2C1c1ccc(OC(C)=O)cc1 (stereo not drawn)	none
COC(=O)C(=C/C=C/c1cccs1)C(=O)OC	none
CCOC(=O)C1=C(N)n2c(s/c(=C/c3ccccc3)c2=O)=C(C(=O)OCC)C1c1ccccc1 (stereo not drawn)	none
CCOC(=O)C(Nc1cccc(F)c1)c1ccccc1 (stereo not drawn)	none
CCOC(=O)C1=C(C)NC(=O)NC1c1ccc(OCc2ccc(Cl)cc2Cl)c(OC)c1 (stereo not drawn)	none
COC(=O)C(=C/C=C/N1CCCCC1)C(=O)OC	Ba CapD inh -4.79
Cc1ccccc1NC(=O)CCC1COc2ccccc2O1 (stereo not drawn)	none
CCC1CCCCN1C(=O)CSc1nnc(-c2ccc(Cl)cc2)o1 (stereo not drawn)	Ba CapD inh -4.75
CSc1nc(C=Nc2ccc(C)cc2)ccc1C#N	none
C/C(=C\C(=O)c1ccc(C)o1)Nc1ccc(C(=O)O)cc1C	Ba CapD inh -4
CCCN(CCC)C(=O)Cn1c(=O)n(CCC(=O)NCCc2ccccc2)c(=O)c2ccccc21	none
Cc1ccc(C)n1-c1ccsc1-c1cc2nccc(-c3ccccc3)n2n1	none
O=C(Cn1c(=O)n(CCc2ccccc2)c(=O)c2ccccc21)Nc1ccc(Cl)cc1	none
N#CC(=C1CCCCC1)c1nc2ccccc2s1	none
CCOC(=O)C1=C(N)n2c(s/c(=C/c3ccco3)c2=O)=C(C(=O)OCC)C1c1ccco1 (stereo not drawn)	Ba CapD inh -4.2
O=C1CSC(/C=C/c2ccccc2)N1c1cc(Cl)ccc1Cl (stereo not drawn)	none
COC(=O)CNC(=O)c1ccccc1	none
CCOC(=O)C1=C(N)n2c(s/c(=C\c3ccco3)c2=O)=C(C#N)C1c1ccco1 (stereo not drawn)	none
CC(C)(O)C#Cc1ccc(C(=O)N2CCC(C(O)(c3ccccc3)c3ccccc3)CC2)o1	none
CC(C)(C)c1cc(C(C)(C)C)c(Br)c(C(C)(C)C)c1	none
Cc1cc2c(c(SCc3ccc(Cl)cc3)n1)C(=O)OC2	none
CCN(CCN(C)C)C(=O)Cn1ncc2c1-c1ccccc1OC2	none
CCN(CC)c1c2c(nc3nncn13)CCC2	none
N#C/C(=N/O)c1nc2ccccc2s1	Ba CapD inh -4.49
